Test results: the supplement of paper PMC12645437, “Orthogonal IMiD-Degron Pairs Induce Selective Protein Degradation in Cells” (ACS Chemical Biology, 2025)
The full ranking holds about 8,300 sequences; the median of “log2 fold change of degron read counts, EGFP-low vs EGFP+ sorted cells (limma voom), compound-induced degradation” is about -1.1, and the highest 2% start at about 3.2. The sample holds the highest values, similar sequences and a random draw of the others, so the mix is not that of the screen.

T1: CRBN, Q96SW2
T1 chain: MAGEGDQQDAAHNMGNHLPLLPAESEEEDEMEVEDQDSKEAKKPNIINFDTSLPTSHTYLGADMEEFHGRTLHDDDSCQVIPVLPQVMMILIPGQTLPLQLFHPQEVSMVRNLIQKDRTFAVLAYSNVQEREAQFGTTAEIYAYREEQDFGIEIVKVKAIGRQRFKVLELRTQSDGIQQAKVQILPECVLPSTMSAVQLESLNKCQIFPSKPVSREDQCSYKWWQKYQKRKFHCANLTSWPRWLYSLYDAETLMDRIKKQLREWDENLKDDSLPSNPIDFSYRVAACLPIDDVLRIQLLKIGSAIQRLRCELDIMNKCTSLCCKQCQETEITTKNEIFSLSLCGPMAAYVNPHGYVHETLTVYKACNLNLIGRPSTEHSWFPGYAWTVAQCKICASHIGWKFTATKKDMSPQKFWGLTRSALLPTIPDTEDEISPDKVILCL


Biological target: T1, CRBN, Q96SW2
Experiment: log2 fold change of degron read counts, EGFP-low vs EGFP+ sorted cells (limma voom), compound-induced degradation; higher = more compound-induced degradation of the degron-EGFP fusion; degrons are variants of IKZF1/3 zinc finger 2; compound dose not given here
Settings: Jurkat, 18 h
Experimental: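 Pooled library of 8380 IKZF3 ZF2 degron mutants (positions 146-167 varied within the IKZF3 130-189 degron; only the varied core is printed, flanks not printed) fused to EGFP with IRES-mCherry, lentivirally expressed in Jurkat cells. mCherry+ cells were treated with one IMiD compound for 18 h (dose not stated) and FACS-sorted into EGFP-low and EGFP+ populations. Degron sequences were counted by NGS, and log2FC (EGFP-low vs EGFP+) was estimated by limma voom over 3 biological replicates.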

[1] = compound: compound 19 (5-tert-butyl-thalidomide)
[2] = compound: compound 22 (5-morpholino-thalidomide)
[3] = compound: compound 33 (diphenyl IMiD analogue)
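Further: pooled lentiviral library of zinc finger degron-EGFP fusions in mCherry-positive Jurkat cells, FACS-sorted after compound exposure, with degron abundance counted by next-generation sequencing.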

| Sequence | log2 fold change of degron read counts [1] | log2 fold change of degron read counts [2] | log2 fold change of degron read counts [3] | log2 fold change of degron read counts (compound: thalidomide) |
| --- | --- | --- | --- | --- |
| FTCDQCGASFTQKGNLLRHIKL [46F_47T_49D_50Q_52G_53A_54S_55F_67L_, Q9UKT9] | -1.41 | -1.1 | -0.521 | -1.39 |
| FRCEICGRAFTQKGNLLRHIKL [46F_47R_49E_50I_52G_53R_54A_55F_67L_, Q9UKT9] | -1.67 | -1.99 | 0.837 | 0.0765 |
| LWCNQCGFLCTQKGNLLRHIKL [46L_47W_49N_50Q_52G_53F_54L_55C_67L_, Q9UKT9] | -0.0173 | -0.578 | -0.261 | -0.106 |
| LCCEICGFACTQKGNLLRHIKL [46L_47C_49E_50I_52G_53F_54A_55C_67L_, Q9UKT9] | 1.77 | 1.67 | 1 | 1.51 |
| LYCEICGFACTQKGNLLRHIKL [46L_47Y_49E_50I_52G_53F_54A_55C_67L_, Q9UKT9] | 3.17 | 3.5 | 2.65 | 1.71 |
| LWCEICGFACTQKGNLLRHIKL [46L_47W_49E_50I_52G_53F_54A_55C_67L_, Q9UKT9] | 2.64 | 3.24 | 2.31 | 1.06 |
| LECEICGFACTQKGNLLRHIKL [46L_47E_49E_50I_52G_53F_54A_55C_67L_, Q9UKT9] | 0.666 | -1.22 | 0.464 | 1.55 |
| LICEICGFACTQKGNLLRHIKL [46L_47I_49E_50I_52G_53F_54A_55C_67L_, Q9UKT9] | 0.692 | 2.24 | 1.68 | 2.74 |
| LACEICGFACTQKGNLLRHIKL [46L_47A_49E_50I_52G_53F_54A_55C_67L_, Q9UKT9] | 3.1 | 2.3 | 0.347 | 0.922 |
| LQCEICGFACTQKGNLLRHIKL [46L_47Q_49E_50I_52G_53F_54A_55C_67L_, Q9UKT9] | 2.27 | 1.95 | 1.57 | 3.4 |
| LSCEICGFACTQKGNLLRHIKL [46L_47S_49E_50I_52G_53F_54A_55C_67L_, Q9UKT9] | 2.2 | 2.05 | 0.991 | 1.15 |
| LGCEICGFACTQKGNLLRHIKL [46L_47G_49E_50I_52G_53F_54A_55C_67L_, Q9UKT9] | 0.464 | -0.188 | -0.784 | -0.556 |
| FECNQCGRAFTQKGNLLRHIKL [46F_47E_49N_50Q_52G_53R_54A_55F_67L_, Q9UKT9] | -3.75 | -4.2 | -2.96 | -3.19 |
| LQCNQCGFPCTQKGNLLRHIKL [46L_47Q_49N_50Q_52G_53F_54P_55C_67L_, Q9UKT9] | -2.34 | -3 | -2.68 | -1.74 |
| FQCDQCGALFTQKGNLLRHIKL [46F_47Q_49D_50Q_52G_53A_54L_55F_67L_, Q9UKT9] | -3.22 | -2 | -1.8 | -0.219 |
| FGCPQCGAMFTQKGNLLRHIKL [46F_47G_49P_50Q_52G_53A_54M_55F_67L_, Q9UKT9] | 1.86 | -1.68 | 0.259 | -2.04 |
| LICEICGFVCTQKGNLLRHIKL [46L_47I_49E_50I_52G_53F_54V_55C_67L_, Q9UKT9] | -0.507 | 0.245 | 1.34 | 1.57 |
| FECNQCGANFTQKGNLLRHIKL [46F_47E_49N_50Q_52G_53A_54N_55F_67L_, Q9UKT9] | -3.06 | -3.6 | -1.14 | -1.62 |
